Screening results: PubChem, several laboratories
Gli-Sufu block – blocks Gli-Sufu signaling in a luciferase reporter | inhibition, % at 5 µM | Sufu-KO-LIGHT fibroblasts, Gli luciferase reporter luminescence | actives 0.74% (n = 340,000) | AID 588413;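 active = inhibition above about 55%, limit read from the data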;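 also: 0% = DMSO-treated cells and 100% = wells with medium but no cells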
COUP-TFII inh – NR2F2 (human) inhibition, primary screen | HEK293T NGFI-A luciferase reporter, luminescence | actives 0.7% (n = 370,000) | inhibition, % at 8.6 µM;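 active = inhibition above a per-plate cutoff, mean inhibition of test wells between control levels plus 3 SD, cut at about 38% in these data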;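 also: cells cotransfected with COUP-TFII expression vector driving the NGFI-A reporter; 0% = median of COUP-TF2 test wells and 100% = reporter-only cells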
Target sequence (P24468 whole entry, looked up): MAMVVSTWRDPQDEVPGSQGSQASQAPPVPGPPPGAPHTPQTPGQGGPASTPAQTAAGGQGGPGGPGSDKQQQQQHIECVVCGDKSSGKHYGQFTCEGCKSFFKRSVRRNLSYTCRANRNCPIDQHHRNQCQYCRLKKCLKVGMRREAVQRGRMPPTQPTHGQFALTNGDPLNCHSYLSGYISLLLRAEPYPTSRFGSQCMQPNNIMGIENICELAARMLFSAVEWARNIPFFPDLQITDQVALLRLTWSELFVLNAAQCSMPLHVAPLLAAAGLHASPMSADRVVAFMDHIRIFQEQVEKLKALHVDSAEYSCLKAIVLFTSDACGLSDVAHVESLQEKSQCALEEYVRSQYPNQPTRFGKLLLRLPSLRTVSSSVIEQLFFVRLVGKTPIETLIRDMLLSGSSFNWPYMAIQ
697 NFkB inh – lowers PMA/ionomycin-induced NF-kB signal in 697 B cells | actives 0.33% (n = 330,000) | 697 B-cell NF-kB luciferase reporter, 16 h | inhibition, % at 4 µM; in the data active = inhibition above about 35%
GalR3 antag – human GalR3 antagonism | O60755 | HEK293 GalR3-CNG cAMP membrane potential fluorescence; galR3 body fused to GalR1 C-terminus | inhibition, % at 3 µM | actives 0.44% (n = 360,000) | AID 651719;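 active = inhibition above the screen-wide average plus 3 SD, cut at about 13% in these data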;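 also: forskolin and galanin both at EC90 stimulate the cells; cAMP rise reported by CNG channel membrane potential dye signal; 0% = forskolin plus galanin with DMSO and 100% = forskolin alone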
Target sequence (O60755 1-299 limits assumed): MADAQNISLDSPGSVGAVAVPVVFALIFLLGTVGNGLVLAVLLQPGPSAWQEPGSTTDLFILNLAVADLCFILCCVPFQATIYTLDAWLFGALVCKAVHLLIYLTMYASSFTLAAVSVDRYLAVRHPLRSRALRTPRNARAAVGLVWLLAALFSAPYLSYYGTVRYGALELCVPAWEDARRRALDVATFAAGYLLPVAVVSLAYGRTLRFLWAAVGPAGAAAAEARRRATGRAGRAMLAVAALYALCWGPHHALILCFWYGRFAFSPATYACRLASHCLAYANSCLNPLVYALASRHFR
Jurkat NFkB inh – lowers PMA/ionomycin-induced NF-kB signal in Jurkat cells | inhibition, % at 4 µM | actives 0.53% (n = 330,000) | PMA/ionomycin-induced NF-kB luciferase reporter, luminescence | AID 435003; in the data active = inhibition above about 50%
Jurkat NFkB conf – inhibitors of the PMA/ionomycin-induced NF-kB reporter in Jurkat cells, retest; AID 435020; inhibition, % at 4 µM; Jurkat NF-kB luciferase, 16 h; actives 27% (n = 2,700); shares compounds with Jurkat NFkB inh;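 active = inhibition reaching about 45% at 4 µM in either replicate, limit read from the data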;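 also: plate controls were PMA/ionomycin stimulated DMSO wells for no effect and unstimulated DMSO wells for full effect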
697 NFkB conf – inhibitors of the PMA/ionomycin-induced NF-kB reporter in 697 B cells, retest; shares compounds with 697 NFkB inh; 697 B-cell NF-kB luciferase, 16 h; inhibition, % at 4 µM; actives 35% (n = 2,000); AID 449746; in the data active = inhibition mostly above about 28%, no sharp cut-off; inactive = mostly below about 22%
Gli-Sufu confirm – Gli-SUFU antagonism confirmation, single concentration. actives 40% (n = 2,500). shares compounds with Gli-Sufu block. Sufu-KO-LIGHT cells, Gli luciferase reporter, luminescence. AID 602428. inhibition, % at 5 µM;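 active = mean inhibition at 5 µM reaching about 45%, limit read from the data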;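 also: plate controls were DMSO-treated cells for no effect and wells lacking cells for full effect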
SufuKO cytotox – cytotoxic in Gli-SUFU antagonist counter-screen; shares compounds with Gli-Sufu block; Sufu-KO-LIGHT cells cytotoxicity, ATP luminescence; cytotoxicity, % at 5 µM; actives 32% (n = 2,500);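 active = mean cytotoxicity at 5 µM above about 25%, limit read from the data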;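 also: cells exposed to compound overnight for roughly 16 to 18 hours; plate controls were DMSO wells with cells for no effect and medium without cells for full effect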
Wnt3a cs – counter-screen for Gli-SUFU antagonists: Wnt3a reporter inhibition. shares compounds with Gli-Sufu block. inhibition, % at 6.25 µM. Wnt-LIGHT cells, Wnt3a-driven luciferase reporter, luminescence. actives 20% (n = 2,500);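 active = mean inhibition above about 25%, limit read from the data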
GalR3 conf – confirmation of human galanin receptor 3 antagonists. shares compounds with GalR3 antag. HEK293 GalR3 CNG cAMP biosensor, membrane potential fluorescence; galR3 fused to GalR1 carboxy tail; challenged with forskolin and galanin at EC90. inhibition, % at 3 µM. actives 59% (n = 1,600). AID 652245;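 active = inhibition above the primary screen's cutoff, the mean inhibition of all screened compounds plus 3 SD, cut at about 13% in these data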;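 also: 0% = forskolin plus galanin and 100% = forskolin alone with DMSO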
CNG parental – parental cell agonism counter-screen for GalR3 antagonists | HEK293-CNG parental cells, cAMP membrane potential fluorescence; normalised: DMSO wells 0%, forskolin wells 100% | activation, % at 3 µM | AID 652268 | actives 10% (n = 1,600) | shares compounds with GalR3 antag; in the data active = activation above about 1.3%
Gal4-VP16 ctr – VP16 inhibition counter-screen for COUP-TFII; shares compounds with COUP-TFII inh; HEK293 Gal4-VP16 luciferase reporter, luminescence; inhibition, % at 8.5 µM; actives 25% (n = 2,500); AID 687007; in the data active = inhibition above about 13%
COUP-TFII conf – confirmation of human COUP-TFII (NR2F2) inhibitors; shares compounds with COUP-TFII inh; HEK293 NGFI-A luciferase reporter, luminescence; inhibition, % at 8.5 µM; actives 45% (n = 2,500); AID 687008;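 active = mean inhibition over three repeats above a set limit taken from the earlier primary screen, cut at about 38% in these data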;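 also: 100% = cells given the luciferase reporter alone without the COUP-TF2 vector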
* hit, by the source's call. An excerpt weighted towards active compounds, which were near 2% of everything screened.

COc1ccc(-c2c(-c3ccccc3OC)oc3ccccc23)cc1F was read as Gli-Sufu block 3.7, COUP-TFII inh -37.0, 697 NFkB inh -3.6, Jurkat NFkB inh -17.0, GalR3 conf 1.7 and CNG parental -0.6.
`O=C(Nc1ccc(Cc2ccncc2)cc1)c1ccc(S(=O)(=O)N2CCCC2)cc1` gave Gli-Sufu block 41.6, COUP-TFII inh 68.6*, 697 NFkB inh 3.2, GalR3 antag 72.7*, Jurkat NFkB inh 50.2*, Jurkat NFkB conf 47.1*, GalR3 conf 94.2*, CNG parental -0.2, Gal4-VP16 ctr 11.0 and COUP-TFII conf 52.2*.
Screening COc1ccc2cc(-c3ccccc3F)ncc2c1 returned Gli-Sufu block -64.5, COUP-TFII inh -55.7, 697 NFkB inh -229.0, GalR3 antag -4.7, Jurkat NFkB inh -185.6 and Jurkat NFkB conf -108.6.
O[C@@H]1[C@@H](O)C=C2CCN3Cc4cc5c(cc4[C@H]1C23)OCO5 (stereo not given in full) was read as Gli-Sufu block 69.2*, COUP-TFII inh 56.2*, 697 NFkB inh -289.3, Jurkat NFkB inh 96.4*, Jurkat NFkB conf 89.3*, 697 NFkB conf -229.2, Gal4-VP16 ctr 3.2 and COUP-TFII conf 25.6.
Screening CCN1/C(=C/c2cccc[n+]2C)Sc2ccc(OC)cc21 returned Gli-Sufu block 77.0*, COUP-TFII inh 77.5*, 697 NFkB inh -9.4, GalR3 antag -9.4, Jurkat NFkB inh 71.9*, Jurkat NFkB conf -4.9, Gal4-VP16 ctr -4.3 and COUP-TFII conf 46.0*.
For C=C(C)CSc1nnc(-c2cc(-c3ccccc3)n[nH]2)n1N the results were COUP-TFII inh -15.7.
O=C(/C=C\Nc1ccc2c(c1)OCO2)c1ccccn1 was read as Gli-Sufu block -6.4, COUP-TFII inh 46.1*, 697 NFkB inh -52.1, GalR3 antag 2.2, Jurkat NFkB inh 55.0*, Jurkat NFkB conf -38.0, Gal4-VP16 ctr 30.8* and COUP-TFII conf 52.1*.
Screening O=C(Nc1ccc(Cl)cc1Cl)c1ccc2c(c1)OCCO2 returned Gli-Sufu block -92.8, COUP-TFII inh -44.6, 697 NFkB inh -241.1, GalR3 antag -7.8, Jurkat NFkB inh -167.1 and Jurkat NFkB conf -95.2.
For CCCCCCn1ccc(=N)cc1 the results were Gli-Sufu block 5.2, COUP-TFII inh 76.4*, 697 NFkB inh 72.3*, GalR3 antag 1.9, Jurkat NFkB inh 62.7*, Jurkat NFkB conf 56.2*, 697 NFkB conf 73.5*, Gal4-VP16 ctr 4.2 and COUP-TFII conf 49.6*.
`COc1ccc(CCNc2ncnc3sc(C)cc23)cc1OC` gave Gli-Sufu block 68.8*, COUP-TFII inh 79.1*, 697 NFkB inh 68.3*, GalR3 antag 85.7*, Jurkat NFkB inh 60.9*, Jurkat NFkB conf 73.4*, 697 NFkB conf 83.2*, GalR3 conf 109.8*, CNG parental -0.3, Gal4-VP16 ctr -1.0 and COUP-TFII conf 68.3*.
Screening COc1ccc(C2SCC(=O)N2CCc2ccc(OC)c(OC)c2)cc1 (stereo not given) returned Gli-Sufu block 6.3, COUP-TFII inh 43.3*, 697 NFkB inh -28.0, GalR3 antag -8.2, Jurkat NFkB inh 65.2*, Jurkat NFkB conf 38.6, Gal4-VP16 ctr -2.7 and COUP-TFII conf 18.9.
Screening O=C(CCCl)Nc1nc2c(s1)CCc1ccccc1-2 returned Gli-Sufu block 1.3, COUP-TFII inh -8.3, 697 NFkB inh -266.1, GalR3 antag -11.6, Jurkat NFkB inh 23.2 and 697 NFkB conf -15.3.
For CC1(C)CC(N2CCCC2)=CC(=[N+]2CCCCCC2)C1 the results were Gli-Sufu block 82.8*, COUP-TFII inh 59.7*, 697 NFkB inh 71.1*, GalR3 antag 55.2*, Jurkat NFkB inh 57.0*, Jurkat NFkB conf 63.2*, 697 NFkB conf 50.6*, Gli-Sufu confirm 87.9*, SufuKO cytotox 34.5*, Wnt3a cs 42.0*, Gal4-VP16 ctr 14.1* and COUP-TFII conf 58.2*.
For COc1ccc(C2CC(c3ccc4ccccc4c3)=NN2C(=O)COC(=O)C2CCC(=O)N2)cc1 (stereo not given) the results were Gli-Sufu block -110.8, COUP-TFII inh -88.6, 697 NFkB inh -168.7, GalR3 antag -1.7, Jurkat NFkB inh -196.5 and Jurkat NFkB conf -133.1.
For CN1/C(=C/c2cccc[n+]2C)Sc2ccccc21 the results were Gli-Sufu block 68.6*, COUP-TFII inh 53.1*, 697 NFkB inh 13.5, GalR3 antag -4.6, Jurkat NFkB inh 70.5*, Jurkat NFkB conf 5.7, Gli-Sufu confirm 86.0*, SufuKO cytotox 38.1*, Wnt3a cs 36.1*, Gal4-VP16 ctr -4.5 and COUP-TFII conf 47.7*.
COc1ccccc1NC(=O)OCCCN1CCC2(CCC(C)CC2)C1=O (stereo not given) was read as COUP-TFII inh 8.0.
Screening CCCCCc1ccc(NC(=O)OCCN2C(=O)CCC23CCC(c2ccccc2)CC3)cc1 (stereo not given) returned COUP-TFII inh 4.4.
Screening COC(=O)c1ccc2nc(Nc3nc4c(F)cc(F)cc4s3)sc2c1 returned Gli-Sufu block 49.1, COUP-TFII inh 66.1*, 697 NFkB inh -3.3, GalR3 antag -4.3, Jurkat NFkB inh 63.2*, Jurkat NFkB conf 92.1*, Gal4-VP16 ctr 26.1* and COUP-TFII conf 81.6*.
`O=C(NC1CCCC1)N1CCC(c2nc3ccc(Cl)cc3[nH]2)CC1` gave COUP-TFII inh 9.8.
